According to ChEMBL document CHEMBL3988442, “University of Dundee, Small-Polar-MMV Screening Library” (2021):
The whole screen tested about 48,000 compounds, of which about 13,000 (27%) showed an effect of 50% or more. The list shows a part of the results.

test system: Wolbachia pipientis; test: Anti-Wolbachia Cell-Based Screen; assay type: functional; parameters: scale not given: in the data most compounds retested in dose-response had high values; details: 5 µM

Compound | Percent Effect [%]
CS(=O)(=O)N1CCC(C(=O)NC(Cc2ccsc2)c2cccnc2)CC1 (stereo not given) | 127.1
CCn1cc2c(n1)C(COCC1CC1)CN(C(=O)c1cc(C)on1)C2 (stereo not given) | -20.07
O=C(CCN1CCN(c2ccc3nncn3n2)CC1)NC1CCCC1 | 0.1018
CC(C)(O)CN1CCN(C(=O)COCC2CC2)CC1 | 6.995
CN1CCN(CCCNCc2cc(O)c3cc(F)ccc3n2)CC1 | -16.72
O=C1N(CCc2ccccc2)CCCC1(O)CNCc1ccc(F)cc1 (stereo not given) | 10.95
CCCn1cnnc1CNC(=O)CC1C(=O)NCCN1CC(C)(C)C (stereo not given) | 2.919
CS(=O)(=O)c1ccc(-c2ccccc2C(=O)O)cc1 | 122
Cc1cnn(CC2CCCN2C(=O)c2cc(O)nc3ccccc23)c1 (stereo not given) | 145.5
CC(C)CN(Cc1cnn(C)c1)C(=O)C1COc2ccccc2C1 (stereo not given) | -20.05
O=C(NCC(O)c1ccccc1Cl)c1cccc(-n2cnnn2)c1 (stereo not given) | -6.148
CN1CC(C(=O)NCc2cccnc2OCC(F)(F)F)CC1=O (stereo not given) | 1.673
CN(CC1COc2ccccc2O1)C(=O)NCCCn1cncn1 (stereo not given) | -12.38
Cc1noc(C2CCC3(CCN(C(=O)c4ccn(C)n4)CC3)O2)n1 (stereo not given) | 89.59
Cn1cc(CN2CC3(CCN(Cc4ccsc4)C3)C2)cn1 | -4.449
Cc1ccc(C(CNCc2c[nH]nc2C)N(C)C)cc1.Cl (stereo not given) | -30.61
O=C(CCC1CCCCO1)NCc1cnn(-c2ccc(F)cc2F)c1 (stereo not given) | 2.583
N#CCCCS(=O)(=O)NC1(c2cccc(Cl)c2)CC1 | 95.05
CCn1ccnc1-c1nc2cc(S(=O)(=O)N3CCCC3)ccc2n1C | -1.841
COC1CCN(S(=O)(=O)N2C[C@H](c3ccccc3)[C@@H](N)C2)CC1 | -9.837
O=C(c1ccc[nH]1)N1CCC(c2nccn2Cc2ccncc2)CC1 | -7.637
Cc1noc(CNC(=O)NCCc2ccc(Cl)cc2)n1 | -5.738
CS(=O)(=O)N1CCC(NC(=O)COc2ccc(Cl)cc2)CC1 | 131.2
CCc1ccc(C(=O)N2CC[C@H](Oc3cccnc3C)[C@@H](O)CC2)cc1 | 61.09
O=C(NCc1cccnc1)[C@H]1C[C@@H]2CCN(c3ccncn3)C[C@H]2O1.O=C(O)C(F)(F)F.O=C(O)C(F)(F)F | 98.22
